The record followed here is PubChem BioAssay AID624305 (National Center for Advancing Translational Sciences (NCATS), 2012).

Inconclusive results are not listed. Values without a mark were called inactive. The source made the active and inactive calls. Calls follow the shape of the dose curve; as a rule, active = well fitted activation curve with a large enough effect; inconclusive = small, poorly fitted or top-dose-only effect; inactive = no such curve, though single readings can be large or run the other way.
Potency is read from the fitted curve at half-maximal effect.

The assay in a line: qHTS assay for re-activators of p53 using a Luc reporter: Hit Validation. Also: nearly all actives have a fitted effect of over 75% in size. As to activation: 0% is about no effect. The settings on record: p53-responsive luciferase reporter cells, luminescence, H1299 line expressing heat-sensitive Ala138Val p53; series mostly up to 46.1 µM; activation: at the top concentration. In outline: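 Hit confirmation with a 1:5 dilution series, at 37 deg C for 24 hrs, in H1299 cells co-expressing temperature-sensitive p53-A138V and p53-responsive luciferase. Nocodazole served as control; luminescence read after 10 min with detection reagent.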
As for `CCN(Cc1ccccc1)C(=O)CN1C(=S)NC(C)(C)CC1C` (stereo not drawn), the activation is -15.4% [at 9.22 µM].

`Cc1cccc(C(=O)OCC(=O)N2CCCCCC2)c1O`: the Potency was 5.17 µM (active). The same measure, in the same setting: to `Cc1ccsc1/C=N/Nc1nc2ccccc2[nH]1` belongs 1.3 µM (active). Turning to `CC(=O)N/C(=C/c1ccc2c(c1)OCO2)C(=O)Nc1ccccc1`, the “activation” value was 2.08%. On the same count and under the same terms, under `O=C(Nc1ccccc1Oc1ccccc1)c1cc([N+](=O)[O-])ccc1Cl` stands -29.2%.

As to `O=S(=O)(CCOc1ccccc1)c1nc2ccccc2[nH]1`, the “activation” value was -10.9%. Same read-out and setting: under `Cc1ccc(S(=O)(=O)NCC(=O)NCC(=O)N2CCC(C)CC2)cc1` stands -10.9%. As for `O=C(Nc1ccc(Br)cn1)c1cccc(-c2cc3ccccc3oc2=O)c1`, the Potency is 16.4 µM (active). For `Cc1cccc(N2CCN(S(=O)(=O)c3ccc4c(c3)CCC(=O)N4)CC2C)c1` (stereo not drawn), the “activation” value is -12%. Same read-out and setting: under `Cc1cc(C(c2nnnn2Cc2ccccc2)N2CCOCC2)c(C)n1-c1ccc2c(c1)OCO2` (stereo not drawn) stands 4.17%. As to `Cc1ccc2cc(CCNC(=O)c3ccco3)c(=O)[nH]c2c1C`, the Potency was 2.31 µM (active).

Turning to `CC(C)N1CCc2c(sc(NC(=S)NC(=O)c3ccccc3)c2C#N)C1`, the activation is 7.78% [at 9.22 µM]. On the same count and under the same terms, to `COCCN(Cc1cn[nH]c1-c1ccc2cc(OC)ccc2c1)C(C)C` belongs 31.8%. `CC(Cc1ccccc1)NC(=O)c1ccc([N+](=O)[O-])cc1` (stereo not drawn): the Potency was 2.59 µM (active).

Turning to `CCCN1C(=O)SC(CC(=O)Nc2ccccc2C)C1=O` (stereo not drawn), the activation was 12.4% [at 9.22 µM]. Take `Cc1ccsc1C(=O)Nc1ccc2c(c1)OCCO2`: the Potency was 0.326 µM (active). As for `NS(=O)(=O)c1ccc(CCNCc2cccnc2)cc1`, the “activation” value was -16.7%. For the compound `CC(=O)c1cc2c(C)c(C(=O)c3ccccc3)oc2cc1O`, the Potency was 0.411 µM (active).

As for `O=C(Nc1ccc2ccccc2c1)c1ccc(Cl)cc1Cl`, the Potency is 0.291 µM (active). Regarding `COc1ccccc1C(=O)O/N=C(\N)c1ccccc1Cl`, the “activation” value was -84.4%. Same read-out and setting: under `Cc1ccc(C)c(Oc2cc(NC(=O)CCCn3nc(C)c([N+](=O)[O-])c3C)cc([N+](=O)[O-])c2)c1` stands -32.8%; under `COC(=O)Cc1n[nH]c(=S)[nH]c1=O`, -15.1%; under `Cc1ccc(NC(CC(=O)c2ccccc2)c2ccc(F)cc2)cc1` (stereo not drawn), 25.5%. With `Cc1ccc2c(c1)sc1nc(=O)n(-c3cccc(Cl)c3)c(=O)n12`, the Potency was 8.2 µM (active). Same read-out and setting: to `Cc1cc(C)cc(NC(=O)c2sc3nc(C)cc(C)c3c2N)c1` belongs 11.6 µM (active); to `NC(N)=Nc1nc(C2COc3ccccc3O2)cs1` (stereo not drawn), 4.11 µM (active); to `c1ccc(-c2ccc(-c3ccccn3)nn2)nc1`, 0.082 µM (active).

As to `Cc1cnc(C(=O)OCC(=O)Nc2ccc(OCc3ccccc3)cc2)cn1`, the Potency is 18.4 µM (active). For `COc1ccccc1C(=O)CSc1nccn1C`, the “activation” value is 31.8%.

With `CN1CCN(C2=C(Cl)C(=O)N(Cc3ccccc3)C2=O)CC1`, the “activation” value is 32.3%. In the case of `Cn1c(Cc2cccs2)nnc1SCc1nc2ccccc2[nH]1`, the “activation” value was 6.77%. In the case of `O=C(NOCc1ccccc1)c1ccccc1`, the Potency is 9.2 µM (active).

As for `Cc1ccc(OCCN2CCOCC2)cc1C`, the “activation” value was 23.4%.

On to `COc1cccc(Oc2ccc(N)cn2)c1`, for which the “activation” value was -17.7%. As for `O=C(/C=C/c1ccco1)Nc1ccccn1`, the Potency was 2.31 µM (active). The same measure, in the same setting: under `CCOc1ccc(N2C(=O)c3ccccc3NC2(C)CC)cc1` (stereo not drawn) stands 9.2 µM (active).

On to `Cc1cccc(-n2c(C)cc(C(=O)NC3CCCCC3)c2C)c1`, for which the Potency was 7.31 µM (active).

For `O=C(CSc1ccccc1)Nc1ccc(-c2nc3ccccc3[nH]2)cc1`, the “activation” value was 76.6%.
